Measurements taken from PubChem BioAssay (NCATS).
Records with an inconclusive call do not appear. A number with no mark means an inactive call. Activity calls are given as the source filed them. The call rests on the fitted dose curve; in most records, active means well fitted inhibition curve with a large enough effect; inconclusive means small, poorly fitted or top-dose-only effect; inactive means flat fitted curve, though single readings scatter. Where a SMILES comes first, the peptide text is derived from it.

Target: Glutathione peroxidase 1 (Homo sapiens) (UniProt P07203)
Assay: Primary qHTS Assay for Inhibitors of Recombinant Selenoprotein Glutathione Peroxidase 1 (GPX1) (AID 1845191); further: nearly all actives have a fitted effect of over 65% in size
Conditions: recombinant GPX1, GR-coupled NADPH fluorescence, 15 min; series mostly up to 27.7 µM; activity, negative = inhibition: at the top concentration
Summary of the method: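 NADPH consumption tracked by fluorescence at 340/450 nm between t=0 and t=15 min, room temperature. Final mix: 10 nM GPX1, 100 nM glutathione reductase, 1 mM GSH, 0.5 mM NADPH, 0.5 mM cumene hydroperoxide, 0.01% BSA; 30 min compound–enzyme preincubation.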
On the % scale 0 is the no-effect control and ±100 the full control effect.

Sequence of Glutathione peroxidase 1 (Homo sapiens) (P07203 whole entry, looked up): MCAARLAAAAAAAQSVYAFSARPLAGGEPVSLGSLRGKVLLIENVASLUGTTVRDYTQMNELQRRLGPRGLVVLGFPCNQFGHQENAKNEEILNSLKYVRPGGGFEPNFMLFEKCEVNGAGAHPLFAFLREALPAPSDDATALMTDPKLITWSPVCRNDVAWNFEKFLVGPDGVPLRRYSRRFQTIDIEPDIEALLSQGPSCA

| Structure (SMILES) | outcome | activity, negative = inhibition |
| --- | --- | --- |
| Cc1[nH]c2ccccc2c1CC(=O)N[C@@H](Cc1ccccc1)C(=O)N(C)c1ccccc1 | inactive [at 48.8 µM] | – |
| CC1(C)C=Cc2c(ccc3c2[N+]([O-])=C2C3(O)CC34NC(=O)C5(CCCN5C3=O)CC4C2(C)C)O1 (centres undefined) | inactive | – |
| COc1cc2c(c(OC)c1O)C(c1ccc(O)cc1)C1C(=O)OC3C(COC(=O)C1=C2)OC(CO)(OC1OC(COC(=O)/C=C/c2ccc(OC4OC(C)C(O)C(O)C4O)cc2)C(O)C(O)C1O)C3O (centres undefined) | – | -9.35% [at 15.3 µM] |
| C#CCCCn1cc(-c2cccc3c2N[C@@H](C)CC(=O)N3)cn1 | inactive [at 48.8 µM] | – |
| C=C[C@H]1[C@H](O[C@@H]2O[C@H](CO)[C@@H](O)[C@H](O)[C@H]2O)OC=C2C(=O)N3Cc4c([nH]c5ccccc5c4=O)[C@@H]3C[C@H]21 | – | -15% |
| C/C(=C\CCC1(C)C2CC3C(C2)C31C)C(=O)O (centres undefined) | inactive [at 48.8 µM] | – |
| c1ccc2c(Nc3nnc(-c4ccncc4)s3)cccc2c1 | inactive [at 48.8 µM] | – |
| C/C(=C\C1CCC(C)C2CCC3(C)OC123)C(=O)O (centres undefined) | inactive [at 48.8 µM] | – |
| COC(=O)C1=CO[C@@H](O[C@@H]2O[C@H](CO)[C@@H](O)[C@H](O)[C@H]2O)[C@@H]2C(C)CC(=O)[C@]12O (some centres undefined) | – | 0.073% |
| CC1=C[C@@H]2[C@H]3[C@@H]4O[C@@](C)(CC[C@H]4O)[C@H]3CC(=O)[C@]23C(=O)N[C@@H](CC(C)C)[C@@H]3[C@@H]1C | – | -13.2% |
| C[C@@H]1O[C@@H](O[C@H]2[C@H](O)[C@@H](O)[C@H](OC[C@H]3O[C@@H](OC(=O)[C@]45CCC(C)(C)C[C@H]4C4=CCC6[C@@]7(C)C[C@@H](O)[C@H](O)[C@@](C)(CO)C7[C@H](O)C[C@@]6(C)[C@]4(C)CC5)[C@H](O)[C@@H](O)[C@@H]3O)O[C@@H]2CO)[C@H](O)[C@H](O)[C@H]1O (some centres undefined) | – | 2.07% [at 15.3 µM] |
| C[C@H]1[C@H](C)CC[C@]2(C(=O)O)CC[C@]3(C(=O)O)C(=CCC4[C@@]5(C)CC[C@H](O[C@@H]6O[C@@H](C)[C@H](O)[C@@H](O)[C@H]6O)C(C)(C)C5CC[C@]43C)[C@H]12 (some centres undefined) | – | -1.23% [at 15.3 µM] |
| O=C(O)C(Cc1ccccc1)NC(=O)C1CCCN1 (stereo not drawn) (H-Pro-Phe-OH; configuration not given here) | – | -9.33% [at 48.8 µM] |
| CC(C)CC(=O)NCCn1cc(C(=O)O)c(=O)cc1C(O)c1ccccc1 (centres undefined) | inactive | – |
| CC(=O)O[C@@H]1C(=O)C(C)=C(CCC(C)CC(=O)O)[C@@]2(C)CCCC(C)(C)C12 (some centres undefined) | – | -18.1% |
| O=C(O)/C=C/c1ccc(O[C@@H]2O[C@H](CO)[C@@H](O)[C@H](O)[C@H]2O)cc1 | inactive | – |
| COc1c2cc(c(O)c1OC)CCCCC(O)CCc1ccc(O)c-2c1 (centres undefined) | inactive | – |
| OC[C@H]1O[C@@H](OC[C@H]2O[C@@H](OCc3ccccc3)[C@H](O)[C@@H](O)[C@@H]2O)[C@H](O)[C@@H](O)[C@@H]1O | inactive | – |
| CC/C=C/C(O)C(O)C1=C(C)C(=O)C2(O1)C(=O)NC(OC)(C(=O)c1ccccc1)C2O (centres undefined) | – | -8.71% |
| Cc1occc(=O)c1O[C@@H]1O[C@H](CO[C@@H]2OC[C@](O)(CO)[C@H]2O)[C@@H](O)[C@H](O)[C@H]1O | – | -4.08% |

| Structure (SMILES) | outcome | activity, negative = inhibition |
| --- | --- | --- |
| COc1ccc(C2OCC3C(c4cc(OC)c5c(c4)OCO5)OCC23)cc1OC (centres undefined) | – | -6.43% |
| C[C@]1(OC(=O)/C=C/c2ccc(O)cc2)C[C@@H](O)[C@]2(O)C=CO[C@@H](O[C@@H]3O[C@H](CO)[C@@H](O)[C@H](O)[C@H]3O)C12 (some centres undefined) | inactive | – |
| CC(=O)N[C@H]1[C@H](O[C@H]2CC[C@]3(C)C4CC=C5[C@@H]6CC(C)(C)CC[C@]6(C(=O)O)[C@H](O)C[C@@]5(C)[C@]4(C)CC[C@H]3C2(C)C)O[C@H](CO)[C@@H](O)[C@@H]1O (some centres undefined) | – | -28.4% [at 15.3 µM] |
| COc1cc(C(C)=O)ccc1O[C@@H]1O[C@H](CO)[C@@H](O)[C@H](O)[C@H]1O | – | -5.02% |
| CCCCC(=O)N1c2ccccc2NC2=C(C(=O)CCC2)C1c1ccccc1Cl (centres undefined) | inactive [at 48.8 µM] | – |
| CC(=O)/C=C/C1(O)C(C)CC(O[C@@H]2O[C@H](CO)[C@@H](O)[C@H](O)[C@H]2O)CC1(C)C (some centres undefined) | inactive | – |
| CCC1OC(=O)C(C)CC(C)C(=O)/C(C)=C/C(C)C(=O)/C=C/C1(C)O (centres undefined) | inactive | – |
| COc1cc(C)c(C(=O)O[C@@H]2[C@H](O)[C@@H](CO)O[C@H]2n2ccc(=O)[nH]c2=O)c(OC)c1 | inactive | – |
| C/C=C1/CC2C(=O)Nc3cc(O)c(OC)cc3C(=O)N2C1 (centres undefined) | inactive | – |
| COc1ccc(O[C@@H]2O[C@H](CO)[C@@H](O)[C@H](O)[C@H]2O)cc1OC | inactive | – |
| CC(C)=CCc1c(O)cc2oc3cc(C)cc(O)c3c2c1C | – | -18.4% [at 48.8 µM] |
| C[C@H](/C=C/[C@@]1(O)[C@H](C)CC(=O)CC1(C)C)O[C@@H]1O[C@H](CO[C@@H]2OC[C@@H](O)[C@H](O)[C@H]2O)[C@@H](O)[C@H](O)[C@H]1O | – | 0.0064% |
| CN1CCN(C(=O)c2cc3cc(Cl)ccc3[nH]2)CC1 | – | -8.19% [at 48.8 µM] |
| C=C1C(=O)OC2CC(COC(=O)C(C)C)=C(C(C)CCCOC(C)=O)[C@@H](OC(C)=O)C12 (some centres undefined) | inactive | – |
| OCC(O)C(c1c[nH]c2ccccc12)c1c[nH]c2ccccc12 (centres undefined) | – | -19.9% [at 48.8 µM] |
| C[C@@H]1O[C@@H](O[C@@H]2[C@@H](O)[C@H](O[C@H]3[C@H](O[C@H]4CC[C@@]5(C)C(CC[C@]6(C)C5CC=C5[C@@H]7CC(C)(C)CC[C@]7(C(=O)O[C@@H]7O[C@H](CO)[C@@H](O)[C@H](O)[C@H]7O)CC[C@]56C)C4(C)C)O[C@H](C(=O)O)[C@@H](O)[C@@H]3O)OC[C@H]2O)[C@H](O)[C@H](O)[C@H]1O (some centres undefined) | inactive [at 15.3 µM] | – |
| CC1(C(=O)O)CCCC2(C)C3CCC4CC3(CCC12)CC4C(=O)O (centres undefined) | – | -12.1% |
| CC(=O)OC[C@]12[C@@H](OC(=O)c3ccoc3)C[C@@H]3[C@@H](OC(C)=O)[C@]1(OC3(C)C)[C@@](C)(O)C[C@H](OC(=O)c1ccoc1)[C@@H]2OC(=O)c1ccoc1 | – | -14.2% [at 15.3 µM] |
| O=C(O)Cn1nnc(-c2ccc(CN(CCCCOc3ccc(CN4CCCC4)cc3)CCc3ccccc3)cc2)n1 | inactive [at 48.8 µM] | – |
